# Screens deposited in PubChem by Broad Institute.
# Compounds with a hit are over-represented: about 2.7% of the library has one in this group of screens.
# PGC1a acetyl inh: PGC1a acetylation modulation, inhibitor mode; U2OS PGC1a acetylation, AlphaScreen anti-acetyl-lysine; with virally co-expressed GCN5 acetyltransferase; inhibition, % at 15.6 µM; hit rate 0.17% among 350,000; AID 651687;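 active = every replicate shows inhibition of at least 40%; inconclusive = mean inhibition at least 40% but some replicate below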;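 also: 0% = neutral control wells and 100% = positive control wells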
# GSIS activator: GLuc luminescence reporter in INS-1E cells, primary screen for activators of glucose-dependent secretion of insulin; INS-1E GLuc reporter insulin secretion, 2-3 h; activation, % at 16.6 µM; hit rate 0.61% among 370,000;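 active = lowest replicate activation of at least 40%, so every replicate reaches that level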;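 also: 0% = median of neutral control wells and 100% = median of IBMX positive control wells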
# HIV Env fusion: blocks HIV Env-driven cell-cell fusion; AID 651610; HeLa-JRFL Env/CEM21 cell fusion, luciferase; inhibition, % at 12.3 µM; hit rate 1.1% among 360,000;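 active = mean replicate inhibition score of at least 50 and every replicate individually at or above 50; inconclusive = only one of the two criteria met; inactive = mean below 50 and not all replicates reaching 50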;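 also: 0% = plate neutral controls and 100% = maraviroc near 300 nM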
# PAX8 inh HTS: PAX8 transcriptional activity inhibition. hit rate 1.2% among 360,000. inhibition, % at 12.6 µM. RMG-I TPO-luciferase reporter, SteadyGlo, 24 h. AID 652154;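 active = mean replicate inhibition at least 60% with every replicate also reaching 60%; inconclusive = only one of the two criteria is met; inactive = mean below 60% and not all replicates reaching 60%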;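 also: luciferase light reporting Pax8 driven TPO promoter activity; plate controls were median of neutral control wells for no effect and mitoxantrone controls for full effect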
# EWS-Fli block: inhibitors of EWS/Fli oncoprotein transcriptional activity. inhibition, % at 12.6 µM. A673 NR0B1-luciferase reporter, viability-normalised. AID 651661. hit rate 0.67% among 350,000;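 active = mean inhibition of at least 50% after viability correction, with every replicate also passing that limit; inconclusive = mean reaches 50% but only one of two replicates passes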;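 also: firefly luciferase signal divided by Alamar Blue viability fluorescence both relative to DMSO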
# CFTR F508del cor: correctors of CFTR F508del function in bronchial epithelial cells | CFBE cells, YFP halide quenching; stimulated with forskolin plus potentiator P3; % fluorescence drop versus neutral controls | activity (quench increase), % at 7.58 µM | hit rate 0.36% among 350,000 | AID 720511;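 active = mean added fluorescence quench of at least 8% versus neutral control, with both replicates also reaching 8%; inconclusive = only one of the mean or replicate conditions met; inactive = mean below 8% and not both replicates reaching 8%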;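 also: cells transiently co-express mutant CFTR-F508del with the halide-sensitive YFP; corrector assay measuring rescue of mutant channel to the surface after 24 h compound exposure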
# * = called active by the depositor; ? = inconclusive; / = not tested or not shown; ! = not active in a repeat; [ ] = dose if it differs, or a comment.
SMILES,PGC1a acetyl inh,GSIS activator,HIV Env fusion,PAX8 inh HTS,EWS-Fli block,CFTR F508del cor
C[C@H]1CN(C)C(=O)Cc2cc(NS(C)(=O)=O)ccc2O[C@@H]1CN(C)S(C)(=O)=O,/,-8,/,/,/,/
Cc1c(P(=S)(c2ccccc2)c2ccccc2)[n+]2ccccc2n1CCc1ccccc1,/,-20,14,89*,17,5
CCC(NS(=O)(=O)c1c(C)[nH]c(=O)[nH]c1=O)C12CC3CC(CC(C3)C1)C2 (stereo unspecified),1,3,80*,-1,/,/
Cn1c(CN2CCCCC2)nc2cc(NC(=O)c3cccc(Br)c3)ccc21,7,/,67*,/,/,/
CC(C)C#Cc1ccc2c(c1)O[C@@H](CN(C)S(C)(=O)=O)[C@H](C)CN([C@@H](C)CO)S2(=O)=O,-2,-14,1[16.7 µM],/,4,1
C=CC[C@@H](CC(=O)N(CCO)Cc1ccccc1)C(=O)N[C@@H](COC(=O)[C@@H](CC=C)Cc1ccc(F)cc1)Cc1ccccc1,-5,-49,95*,43,2,-2
COc1ccc(C(=O)/C=C/C(=O)N(Cc2ccccc2)C(C(=O)NC2CCCCC2)c2ccncc2)c(O)c1 (stereo unspecified),-5,-22,/,37,2,3
C[C@@H]1CN([C@H](C)CO)C(=O)Cc2cc(NC(=O)Nc3ccc(F)cc3)ccc2O[C@@H]1CN(C)C(=O)Nc1ccc(C(F)(F)F)cc1,-9,-23,-21[16.7 µM],3,6,0
CNC[C@H]1Oc2ccc(NC(=O)Nc3ccc4c(c3)OCO4)cc2CC(=O)N([C@H](C)CO)C[C@@H]1C,2,7,-16[16.7 µM],-2,17,-4
O=C(NCCNC1CCCCC1)c1ccco1,8,13,1,-1,6,1
Cc1ccc2nc(SCC(=O)NCc3cccs3)c(C#N)cc2c1,3,54*,27,/,/,/
COc1ccc(S(=O)(=O)N(C)C[C@H]2Oc3c(NC(=O)NC(C)C)cccc3C(=O)N([C@@H](C)CO)C[C@H]2C)cc1,6,-2,-38[16.7 µM],/,3,-1
CCC(C)(C)c1ccc(OCCCC[n+]2cccc(C)c2)c(C(C)(C)CC)c1,/,185*,129*,71*,0,4
CN(c1ccc(F)cc1)S(=O)(=O)c1ccc(Cl)c(C(=O)NCC2CCCO2)c1 (stereo unspecified),-5,43*,0,/,1,-3
Cc1ccc(S(=O)(=O)Nc2ccc3c(c2)C(=O)N([C@@H](C)CO)C[C@H](C)[C@@H](CN(C)Cc2ccc(Cl)c(Cl)c2)OCCCC[C@@H](C)O3)cc1,-4,-20,13[16.7 µM],103*,12,?
COc1ccccc1C#Cc1ccc2c(c1)O[C@H](CN(C)Cc1cncnc1)[C@@H](C)CN([C@@H](C)CO)S2(=O)=O,4,15,1[16.7 µM],46,15,2
Cc1ccc(CS(=O)(=O)c2ncc(Cl)c(C(=O)Nc3nnc(C(C)C)s3)n2)cc1,/,10,7,28,70*,5
O=C(Nc1ccc(Cl)c(Cl)c1)N[C@@H]1CC[C@H](CCn2cc(C3CCCCC3)nn2)O[C@@H]1CO,-2,-38,13[16.7 µM],-5,6,4
O=C(C1CC1)N1CCCCN2[C@@H](CO)[C@@H](c3ccc(-c4cccc(F)c4)cc3)[C@@H]2C1,10,-21,/,12,-7,0
CN(CC(=O)Nc1ccc(F)cc1)C(=O)c1cccc(S(=O)(=O)N2CCN(c3ccc(F)cc3)CC2)c1,/,-27,55*,22,29,1
O=C(Nc1ccc(F)cc1)N1CC(=O)N2[C@H](C1)[C@H](c1ccc(-c3cccc(F)c3)cc1)[C@@H]2CO,-7,-19,/,14,11,1
COCC#Cc1ccc([C@H]2[C@H]3CN(C(=O)c4ccncc4)CC(=O)N3[C@H]2CO)cc1,-1,5,/,-14,4,-3
O=C(Nc1ccccc1F)N1[C@@H]2CNC[C@H]1C2c1ccc(-c2cccnc2)cc1 (stereo partly specified),4,0,/,-2,4,1
c1ccc(-c2nn(-c3ccccc3)[n+](-c3ccccc3)n2)cc1,1,-54,43,77*,11,-6
C=CCNC(=S)N/N=C(\C)c1ccccn1,/,/,1,95*,/,/
SMILES,PGC1a acetyl inh,GSIS activator,HIV Env fusion,PAX8 inh HTS,EWS-Fli block,CFTR F508del cor
Cc1ccc(-c2nc(-c3ccccn3)no2)cc1Cl,-12,/,8,81*,/,/
CCN1CCN(Cc2ccc(NC(=O)c3cc(NC(=O)N4CCNC4=O)cc(OC)c3)cc2C(F)(F)F)CC1,-4,-3,-27,9,24,6
CCOc1ccc2nc(NCCNC(=S)NCCCN(C)C)c(C#N)cc2c1,-4,2,17,-10,-7,1
CN1C(=O)c2cc(NC(=O)c3ccc(Cl)cc3)ccc2OC[C@H]2O[C@@H](CC(=O)NCc3cccc(F)c3)CC[C@H]21,-2,-7,/,27,4,2
O=C(Cc1ccncc1)N1C[C@@H]2N[C@H](C1)C2c1ccc(-c2ccncc2)cc1 (stereo partly specified),-3,-6,/,-3,19,-4
N=C(N)c1ccc(OCCCCCOc2ccc(C(=N)N)cc2)cc1,10,2,/,83*,6,3
COc1ccc([C@@H]2[C@@H]3C(=O)N(C(C)(C)C)C(=O)[C@@H]3[C@]3(C)C(=O)N(c4cccc(C)c4)C(=O)N23)cc1,2,/,36,-45,-61,0
CCN(CCNCC(O)COc1ccccc1C(C)C)c1cccc(C)c1 (stereo unspecified),-5,383*,18,24,30,2
O=C(CSc1n[nH]c(=O)n1C1CC1)Nc1cc(Cl)ccc1Oc1ccccc1,-7,-23,128*,/,/,/
COCC(=O)N1[C@@H](CO)[C@@H](c2ccc(-c3cccc(OC)c3)cc2)C12CN(C(C)=O)C2,-6,-7,/,-12,0,0
COc1ccc(CCNC(=O)CCNC(=O)c2ccco2)cc1OC,/,38,-17,0,/,4
C[C@H]1CCCCO[C@H](CN(C)Cc2ccc(Cl)c(Cl)c2)[C@@H](C)CN([C@@H](C)CO)C(=O)c2cc(NS(=O)(=O)c3ccc(F)cc3)ccc2O1,1,-24,/,35,-42,5
C[C@@H]1CN([C@@H](C)CO)C(=O)Cc2cc(NS(=O)(=O)c3cn(C)cn3)ccc2O[C@@H]1CN(C)Cc1ccc(Cl)c(Cl)c1,-3,-22,-8[16.7 µM],4,-3,3
C[C@@H]1CN([C@H](C)CO)C(=O)c2cc(NC(=O)c3ccncc3)ccc2O[C@@H](C)CCCCO[C@H]1CN(C)Cc1ccc(C(F)(F)F)cc1,/,-12,20[16.7 µM],82*,?,-2
COC(=O)c1nn(-c2ccccc2)c(=O)cc1Oc1ccc(Cl)cc1,4,/,122*,-3,/,/
C[C@H]1CCCCO[C@H](CN(C)C(=O)Nc2cccc3ccccc23)[C@@H](C)CN([C@@H](C)CO)C(=O)c2cc(NS(=O)(=O)c3cn(C)cn3)ccc2O1,-2,-1,-9[16.7 µM],8,8,0
Cc1ccc(C)c(CS(=O)(=O)c2cn(CC(=O)N3CCC(C)CC3)c3ccccc23)c1,-3,-17,120*,-5,/,/
